# Experimental data reported in the supplement of paper PMC6411743.
# ± gives the standard deviation of the averaged measurements. Targets with the largest changes are over-represented here; the source holds about 6,200 in all.
# Assays:
# Test in all cases: NP40-soluble protein abundance relative to vehicle (solubility fold change) (ratio); higher = more soluble protein in presence of AMP-PNP
# UniProt Q9BY77|Q9BY77-2 = biological target: T1, UniProt Q9BY77|Q9BY77-2
# T1 sequence (whole entry): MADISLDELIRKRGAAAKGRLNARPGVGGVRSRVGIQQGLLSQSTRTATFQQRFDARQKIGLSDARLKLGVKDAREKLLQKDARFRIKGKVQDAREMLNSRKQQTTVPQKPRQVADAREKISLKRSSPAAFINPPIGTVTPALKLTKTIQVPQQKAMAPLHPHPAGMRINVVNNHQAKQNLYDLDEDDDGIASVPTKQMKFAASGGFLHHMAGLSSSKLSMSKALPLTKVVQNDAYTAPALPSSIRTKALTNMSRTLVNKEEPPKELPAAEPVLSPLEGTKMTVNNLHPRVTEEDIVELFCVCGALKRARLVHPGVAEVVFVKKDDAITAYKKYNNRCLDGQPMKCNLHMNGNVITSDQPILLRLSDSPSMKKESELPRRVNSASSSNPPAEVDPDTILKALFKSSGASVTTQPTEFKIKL
# Outline: (§1)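 Crude Jurkat lysate, prepared by Dounce homogenisation, was exposed to eight concentrations from 0.1 to 10 mM for 10 min at room temperature and then 3 min at 37 °C. Solubilisation used 0.8% NP40 with benzonase for 60 min at 4 °C, followed by ultracentrifugation and TMT labelling of the supernatant for LC-MS/MS. After vsn normalisation of intensities, each value is the fold change against the detergent-processed vehicle within each replicate, across three independent experiments.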
# UniProt Q9H9J4|Q9H9J4-2 = biological target: T2, UniProt Q9H9J4|Q9H9J4-2
# T2 sequence (whole entry): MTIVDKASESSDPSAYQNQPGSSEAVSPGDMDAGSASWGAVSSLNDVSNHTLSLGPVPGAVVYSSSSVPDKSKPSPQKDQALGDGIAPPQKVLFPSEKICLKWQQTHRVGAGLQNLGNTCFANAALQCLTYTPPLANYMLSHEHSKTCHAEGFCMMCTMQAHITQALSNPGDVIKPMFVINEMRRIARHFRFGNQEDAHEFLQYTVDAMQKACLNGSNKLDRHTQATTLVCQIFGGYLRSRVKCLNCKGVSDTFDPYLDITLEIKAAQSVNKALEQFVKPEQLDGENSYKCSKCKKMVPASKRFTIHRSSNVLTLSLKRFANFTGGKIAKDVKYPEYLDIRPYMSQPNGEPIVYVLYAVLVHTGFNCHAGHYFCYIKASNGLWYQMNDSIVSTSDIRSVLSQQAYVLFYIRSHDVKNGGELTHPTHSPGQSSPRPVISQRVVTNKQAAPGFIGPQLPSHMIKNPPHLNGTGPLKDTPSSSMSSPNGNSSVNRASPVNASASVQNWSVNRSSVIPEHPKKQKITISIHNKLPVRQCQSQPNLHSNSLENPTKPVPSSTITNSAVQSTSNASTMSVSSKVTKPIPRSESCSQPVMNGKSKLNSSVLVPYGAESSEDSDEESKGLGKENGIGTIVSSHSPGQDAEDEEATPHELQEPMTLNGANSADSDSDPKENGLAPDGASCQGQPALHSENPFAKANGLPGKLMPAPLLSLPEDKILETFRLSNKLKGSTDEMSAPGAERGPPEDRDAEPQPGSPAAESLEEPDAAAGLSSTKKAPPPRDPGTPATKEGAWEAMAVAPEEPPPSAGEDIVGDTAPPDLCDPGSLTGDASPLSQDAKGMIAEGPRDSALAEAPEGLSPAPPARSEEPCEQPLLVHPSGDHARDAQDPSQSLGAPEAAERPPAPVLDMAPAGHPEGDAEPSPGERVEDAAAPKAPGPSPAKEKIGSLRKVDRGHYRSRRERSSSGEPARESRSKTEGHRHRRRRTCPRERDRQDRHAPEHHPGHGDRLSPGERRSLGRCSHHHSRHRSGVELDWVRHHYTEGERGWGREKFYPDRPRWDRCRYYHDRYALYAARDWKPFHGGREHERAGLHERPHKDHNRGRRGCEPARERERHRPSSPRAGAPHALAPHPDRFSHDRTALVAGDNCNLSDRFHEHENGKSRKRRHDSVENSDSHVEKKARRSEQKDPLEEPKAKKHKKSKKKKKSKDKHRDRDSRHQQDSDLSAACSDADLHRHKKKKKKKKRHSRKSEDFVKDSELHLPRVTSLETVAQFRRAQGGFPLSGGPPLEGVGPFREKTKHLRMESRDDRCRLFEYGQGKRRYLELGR
# Outline: as §1
# UniProt Q9NPJ3 = biological target: T3, UniProt Q9NPJ3
# T3 sequence (whole entry): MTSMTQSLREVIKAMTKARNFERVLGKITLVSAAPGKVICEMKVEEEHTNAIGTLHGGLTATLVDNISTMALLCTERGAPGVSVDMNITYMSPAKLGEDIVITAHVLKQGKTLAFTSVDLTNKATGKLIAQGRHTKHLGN
# Outline: as §1
# [1] = biological target: T4, UniProt Q9NQ86-4|E9PBG3|Q9NQ86
# T4 sequence (whole entry): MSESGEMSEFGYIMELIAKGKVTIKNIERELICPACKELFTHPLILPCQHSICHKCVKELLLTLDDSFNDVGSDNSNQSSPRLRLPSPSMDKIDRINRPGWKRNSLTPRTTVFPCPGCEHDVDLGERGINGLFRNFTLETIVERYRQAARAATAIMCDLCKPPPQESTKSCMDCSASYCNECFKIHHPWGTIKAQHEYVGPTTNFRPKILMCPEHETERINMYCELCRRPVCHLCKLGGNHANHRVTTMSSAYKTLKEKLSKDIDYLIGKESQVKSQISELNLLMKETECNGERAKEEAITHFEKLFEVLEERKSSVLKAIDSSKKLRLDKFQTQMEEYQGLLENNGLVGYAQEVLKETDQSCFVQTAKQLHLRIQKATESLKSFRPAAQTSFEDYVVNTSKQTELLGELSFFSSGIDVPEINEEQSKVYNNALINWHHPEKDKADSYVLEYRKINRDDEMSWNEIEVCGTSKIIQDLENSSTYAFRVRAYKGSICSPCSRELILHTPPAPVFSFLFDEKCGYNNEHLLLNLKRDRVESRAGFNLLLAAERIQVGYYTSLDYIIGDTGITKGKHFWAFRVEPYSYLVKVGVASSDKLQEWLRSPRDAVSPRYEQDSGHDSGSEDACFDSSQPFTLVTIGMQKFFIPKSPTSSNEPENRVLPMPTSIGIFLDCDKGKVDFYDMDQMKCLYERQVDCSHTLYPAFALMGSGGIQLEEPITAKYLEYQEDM
# Outline: as §1
# UniProt Q9NUS5 = biological target: T5, UniProt Q9NUS5
# T5 sequence (whole entry): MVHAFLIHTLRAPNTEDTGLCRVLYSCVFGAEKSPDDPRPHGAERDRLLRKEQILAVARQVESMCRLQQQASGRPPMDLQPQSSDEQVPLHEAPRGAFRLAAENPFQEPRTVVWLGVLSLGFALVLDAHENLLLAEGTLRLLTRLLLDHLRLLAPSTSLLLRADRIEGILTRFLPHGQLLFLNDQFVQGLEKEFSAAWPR
# Outline: as §1
# [2] = biological target: T6, UniProt Q9NVH6|Q9NVH6-7|Q9NVH6-8
# T6 sequence (whole entry): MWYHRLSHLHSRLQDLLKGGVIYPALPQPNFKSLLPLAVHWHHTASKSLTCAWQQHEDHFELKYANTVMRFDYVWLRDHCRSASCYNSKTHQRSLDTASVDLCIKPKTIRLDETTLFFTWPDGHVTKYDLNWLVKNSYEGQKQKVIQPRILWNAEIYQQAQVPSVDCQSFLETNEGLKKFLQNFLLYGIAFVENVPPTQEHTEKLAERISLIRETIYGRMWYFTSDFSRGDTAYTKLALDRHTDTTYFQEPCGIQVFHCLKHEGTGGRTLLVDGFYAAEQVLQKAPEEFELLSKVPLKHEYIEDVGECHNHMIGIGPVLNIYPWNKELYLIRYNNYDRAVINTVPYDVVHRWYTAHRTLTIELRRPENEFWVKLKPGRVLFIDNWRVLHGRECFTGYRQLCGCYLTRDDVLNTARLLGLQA
# Outline: as §1
# VRK1 = biological target: T7, VRK1 (UniProt Q99986)
# T7 sequence (whole entry): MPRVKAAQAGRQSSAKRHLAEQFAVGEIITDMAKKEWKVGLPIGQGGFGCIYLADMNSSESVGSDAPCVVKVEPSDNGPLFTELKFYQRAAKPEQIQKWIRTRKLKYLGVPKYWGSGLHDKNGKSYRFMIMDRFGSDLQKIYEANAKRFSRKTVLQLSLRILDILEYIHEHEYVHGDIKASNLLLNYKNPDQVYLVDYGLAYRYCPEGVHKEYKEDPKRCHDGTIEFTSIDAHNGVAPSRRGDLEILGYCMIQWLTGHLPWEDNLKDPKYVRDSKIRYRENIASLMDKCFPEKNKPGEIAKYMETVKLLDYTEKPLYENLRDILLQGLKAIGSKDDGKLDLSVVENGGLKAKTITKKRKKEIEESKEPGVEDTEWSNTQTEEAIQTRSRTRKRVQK
# Outline: as §1
compound,measurement,setting,value
Nc1ncnc2c1ncn2[C@@H]1O[C@H](COP(=O)(O)OP(=O)(O)NP(=O)(O)O)[C@@H](O)[C@H]1O [adenylyl imidodiphosphate],NP40-soluble protein abundance,UniProt Q9BY77|Q9BY77-2; concentration: 6mM,1.17 ± 0.016
same,NP40-soluble protein abundance,UniProt Q9BY77|Q9BY77-2; concentration: 8mM,1.24 ± 0.028
same,NP40-soluble protein abundance,UniProt Q9BY77|Q9BY77-2; concentration: 10mM,1.37 ± 0.081
same,NP40-soluble protein abundance,UniProt Q9H9J4|Q9H9J4-2; concentration: 1mM,1.02 ± 0.026
same,NP40-soluble protein abundance,UniProt Q9H9J4|Q9H9J4-2; concentration: 2mM,1.03 ± 0.035
same,NP40-soluble protein abundance,UniProt Q9H9J4|Q9H9J4-2; concentration: 4mM,1.01 ± 0.035
same,NP40-soluble protein abundance,UniProt Q9H9J4|Q9H9J4-2; concentration: 6mM,0.993 ± 0.011
same,NP40-soluble protein abundance,UniProt Q9H9J4|Q9H9J4-2; concentration: 8mM,1.03 ± 0.03
same,NP40-soluble protein abundance,UniProt Q9H9J4|Q9H9J4-2; concentration: 10mM,1.04 ± 0.04
same,NP40-soluble protein abundance,UniProt Q9NPJ3; concentration: 1mM,0.947 ± 0.014
same,NP40-soluble protein abundance,UniProt Q9NPJ3; concentration: 2mM,0.9081 ± 0.0059
same,NP40-soluble protein abundance,UniProt Q9NPJ3; concentration: 4mM,0.9 ± 0.028
same,NP40-soluble protein abundance,UniProt Q9NPJ3; concentration: 6mM,0.974 ± 0.062
same,NP40-soluble protein abundance,UniProt Q9NPJ3; concentration: 8mM,0.976 ± 0.032
same,NP40-soluble protein abundance,UniProt Q9NPJ3; concentration: 10mM,0.948 ± 0.076
same,NP40-soluble protein abundance,[1]; concentration: 1mM,0.952 ± 0.04
same,NP40-soluble protein abundance,[1]; concentration: 2mM,0.976 ± 0.047
same,NP40-soluble protein abundance,[1]; concentration: 4mM,0.994 ± 0.042
same,NP40-soluble protein abundance,[1]; concentration: 6mM,0.998 ± 0.017
same,NP40-soluble protein abundance,[1]; concentration: 8mM,1 ± 0.044
same,NP40-soluble protein abundance,[1]; concentration: 10mM,1.01 ± 0.023
same,NP40-soluble protein abundance,UniProt Q9NUS5; concentration: 1mM,0.96 ± 0.016
same,NP40-soluble protein abundance,UniProt Q9NUS5; concentration: 2mM,0.936 ± 0.051
same,NP40-soluble protein abundance,UniProt Q9NUS5; concentration: 4mM,0.963 ± 0.02
same,NP40-soluble protein abundance,UniProt Q9NUS5; concentration: 6mM,0.948 ± 0.012
same,NP40-soluble protein abundance,UniProt Q9NUS5; concentration: 8mM,0.938 ± 0.038
same,NP40-soluble protein abundance,UniProt Q9NUS5; concentration: 10mM,0.936 ± 0.041
same,NP40-soluble protein abundance,[2]; concentration: 1mM,0.969 ± 0.051
same,NP40-soluble protein abundance,[2]; concentration: 2mM,0.9817 ± 0.0096
same,NP40-soluble protein abundance,[2]; concentration: 4mM,0.984 ± 0.06
same,NP40-soluble protein abundance,[2]; concentration: 6mM,0.972 ± 0.065
same,NP40-soluble protein abundance,[2]; concentration: 8mM,0.985 ± 0.018
same,NP40-soluble protein abundance,[2]; concentration: 10mM,0.969 ± 0.046
same,NP40-soluble protein abundance,VRK1; concentration: 1mM,1.08 ± 0.036
same,NP40-soluble protein abundance,VRK1; concentration: 2mM,1.1 ± 0.078
same,NP40-soluble protein abundance,VRK1; concentration: 4mM,1.22 ± 0.03
same,NP40-soluble protein abundance,VRK1; concentration: 6mM,1.43 ± 0.061
same,NP40-soluble protein abundance,VRK1; concentration: 8mM,1.51 ± 0.11
same,NP40-soluble protein abundance,VRK1; concentration: 10mM,1.56 ± 0.1
